{
  "source": "PubChem BioAssay (EPA / NIEHS)",
  "note": "Results filed as inconclusive are left out. Activity calls are given as the source filed them. The calls were made as follows: active = hit-call score of the fitted dose curve at least 0.9, where 1 is the maximum; inconclusive = response in the unintended direction; inactive = score below 0.9.",
  "data": [
    {"experiment": "ATG_M_32_TRANS: Attagene TRANS-FACTORIAL HepG2 Assay for M32 Transcription Factor (Internal Marker) (AID 2282984)", "details": "HepG2 Attagene TRANS M32 internal marker reporter", "experimental": "ATG_TRANS is a cell-based, multiplexed-readout assay that uses HepG2, a human liver cell line, with measurements taken at 24 hours after chemical dosing in a 24-well plate.ATG_M_32_TRANS is one of 30 assay component(s) measured or calculated from the ATG_TRANS assay. It is designed to make measurements of mRNA induction, a form of inducible reporter, as detected with fluorescence intensity signals by Reverse transcription polymerase chain reaction (RT-PCR) and Capillary electrophoresis technology.Data from the assay component ATG_M_32_TRANS was analyzed into 1 assay endpoint. This assay endpoint, ATG_M_32_TRANS, was analyzed in the positive analysis fitting direction relative to DMSO as the negative control and baseline of activity. Using a type of inducible reporter, measures of mRNA for gain-of-signal activity can be used to understand the background control at the transcription factor-level as they relate to the gene . Furthermore, this assay endpoint can be referred to as a secondary readout, because this assay has produced multiple assay endpoints where this one serves a background control function. To generalize the intended target to other relatable targets, this assay endpoint is annotated to the background measurement intended target family, where the subfamily is internal marker.\nHuman liver HepG2 cells are transiently transfected with multiple reporter transcription units (MRTUs) in 6-well plates using FuGene 6 reagent (Roche; 3 ml FuGene/1 mg DNA). The MRTU constructs are regulated by a cis-regulating element (promoter). […] A major difference between the CIS and TRANS system is that in CIS activities of endogenous TFs are measured, whereas the TRANS assay evaluates changes in activities of exogenous, chimeric NR-Gal4 proteins. […] At the end of 24 hour incubation, total RNA was isolated using TriZol reagent (Invitrogen). The isolated RNA is then reverse-transcribed using oligo(dT) primer and Mo-MLV reverse transcriptase (Invitrogen) with DNAse I (Ambion) treatment for 30 min. The one-tenth of the produced cDNA was amplified by PCR using Taq DNA polymerase (Invitrogen) and two reporter sequence-specific primers. The PCR products were fluorescently labeled by primer extension with 6-arboxyfluorescein (6-FAM) 5'-labeled reporter sequence-specific primer (2 min at 95 C, 20 s at 68 C and 10 min at 72 C) and these products were digested with 5U of HpaI (New England Biolabs) for 2h at 37 C. The fragments were purified using Qiaquick PCR columns (Qiagen), analyzed on an ABI 3130xL genetic analyzer (Applied Biosystems) with peak positions identified by using a set of X-rhodamine (ROX)-labeled MapMarker1000 molecular weight standards (BioVentures). The raw capillary electrophoresis data was processed using Attagraph software (Attagene).", "values": [
      {"smiles": "CCCCOC(=O)C(C)O", "note": "(stereo not given)", "outcome": "inactive"},
      {"smiles": "CCCCCCCCCCCCCC[P+](CCCC)(CCCC)CCCC", "outcome": "inactive"},
      {"smiles": "O=C(F)C1(F)C(F)(F)C(F)(F)C(F)(F)C(F)(F)C1(F)F", "outcome": "inactive"},
      {"smiles": "CCOC(=O)CCC(C)=O", "outcome": "inactive"},
      {"smiles": "Cc1ccc(O)cn1", "outcome": "inactive"},
      {"smiles": "O=C(c1ccccc1)c1ccc(Cl)cc1", "outcome": "inactive"},
      {"smiles": "O=C(O)C(F)(F)C(F)(F)C(F)(F)OC(F)(C(F)(F)F)C(F)(F)F", "outcome": "inactive"},
      {"smiles": "Oc1ccc2c(c1)CCC2", "outcome": "inactive"},
      {"smiles": "N#CCCOCCC#N", "outcome": "inactive"},
      {"smiles": "CCN(CC)c1ccc2c(c1)Oc1cc(N(CC)CC)ccc1C21OC(=O)c2ccccc21", "outcome": "inactive"},
      {"smiles": "CCC/C=C/CO", "outcome": "inactive"},
      {"smiles": "C=C(C)CCCC", "outcome": "inactive"},
      {"smiles": "CC(C)CCCC(C)CCO", "note": "(stereo not given)", "outcome": "inactive"},
      {"smiles": "CO[Si](C)(CCC(F)(F)C(F)(F)C(F)(F)C(F)(F)C(F)(F)C(F)(F)F)OC", "outcome": "inactive"},
      {"smiles": "OCCCCl", "outcome": "inactive"},
      {"smiles": "F[Si-2](F)(F)(F)(F)F", "outcome": "inactive"},
      {"smiles": "O=C(O)C(F)(F)C(F)(F)C(F)(F)C(=O)O", "outcome": "inactive"},
      {"smiles": "CN(N=O)C(=O)N[C@@H]1[C@@H](O)[C@H](O)[C@@H](CO)O[C@@H]1O", "outcome": "inactive"},
      {"smiles": "CCN(CC)c1ccc(N=Nc2ccccc2)cc1", "outcome": "inactive"},
      {"smiles": "O=C(O)CCC(F)(F)C(F)(F)C(F)(F)C(F)(F)C(F)(F)C(F)(F)C(F)(F)F", "outcome": "inactive"},
      {"smiles": "CCCCCCCCCCCCC[N+](C)(C)Cc1ccccc1", "outcome": "inactive"},
      {"smiles": "CO[Si](CCCOCC1CO1)(OC)OC", "note": "(stereo not given)", "outcome": "inactive"},
      {"smiles": "CCc1ccc(C)nc1", "outcome": "inactive"},
      {"smiles": "O=C(Cl)c1ccc(Cl)cc1Cl", "outcome": "inactive"},
      {"smiles": "Cc1cnccn1", "outcome": "inactive"},
      {"smiles": "O=S(=O)(O)CCC(F)(F)C(F)(F)C(F)(F)C(F)(F)C(F)(F)C(F)(F)C(F)(F)C(F)(F)F", "outcome": "inactive"},
      {"smiles": "CCN(CC)c1ccc(C=O)c(O)c1", "outcome": "inactive"},
      {"smiles": "CCOC(OCC)OCC", "outcome": "inactive"},
      {"smiles": "O=c1cccc[nH]1", "outcome": "inactive"},
      {"smiles": "CCc1cccc(C)c1N(C(=O)C(=O)O)C(C)COC", "note": "(stereo not given)", "outcome": "inactive"},
      {"smiles": "CCCCCCCCCCCCCCCCC", "outcome": "inactive"},
      {"smiles": "C#CC(O)CCC", "note": "(stereo not given)", "outcome": "inactive"},
      {"smiles": "C=CCOC(=O)CC(C)C", "outcome": "inactive"},
      {"smiles": "OCC1CCCO1", "note": "(stereo not given)", "outcome": "inactive"},
      {"smiles": "O=C(O)C(F)(F)OC(F)(F)C(F)(F)OC(F)(F)C(F)(F)OC(F)(F)F", "outcome": "inactive"},
      {"smiles": "O=C(c1ccccc1)c1ccc(O)cc1O", "outcome": "inactive"},
      {"smiles": "CCOC(C=C(C)CCC=C(C)C)OCC", "outcome": "inactive"},
      {"smiles": "C=CC(=O)OCC(F)(F)C(F)(F)C(F)(F)C(F)(F)C(F)(F)C(F)(F)C(F)(F)C(F)F", "outcome": "inactive"},
      {"smiles": "CCC(C)CO", "note": "(stereo not given)", "outcome": "inactive"},
      {"smiles": "COCCC(=O)OC", "outcome": "inactive"}
    ]}
  ]
}
